NR2F2 inh – inhibitors of human COUP-TFII (NR2F2); P24468; HEK293T NGFI-A luciferase reporter, luminescence; inhibition, % at 8.6 µM; hit rate 0.7% among 370,000;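 active = inhibition above a per-plate cutoff, mean inhibition of test wells between control levels plus 3 SD, cut at about 38% in these data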;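 note: cells cotransfected with COUP-TFII expression vector driving the NGFI-A reporter; 0% = median of COUP-TF2 test wells and 100% = reporter-only cells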
SRC3 inh – human NCOA3 inhibition. Q9Y6Q9. HEK293 GAL4-SRC3 luciferase reporter, luminescence. inhibition, % at 3.6 µM. hit rate 0.17% among 360,000. AID 588352;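 active = inhibition above a per-campaign cutoff, the mean of all compounds plus 3 SD, cut at about 60% in these data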;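 note: 0% = DMSO-treated cells and 100% = gossypol-treated cells at 36 µM; higher means less SRC3-driven luciferase light from the GAL4 reporter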
NR5A2 inv ag – suppresses constitutive activity of human LRH-1 | hit rate 0.13% among 360,000 | HEK293T StAR-luciferase reporter, LRH-1 transfected, 24 h | AID 602396 | inhibition, % at 3.6 µM;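 active = inhibition above the mean inhibition of all tested compounds plus 3 SD, cut at about 73% in these data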;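 note: 0% = DMSO wells and 100% = reporter-only cells lacking LRH-1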
Gli-Sufu antag – antagonists of Gli-Sufu signaling; Sufu-KO-LIGHT fibroblasts, Gli luciferase reporter luminescence; inhibition, % at 5 µM; hit rate 0.74% among 340,000; AID 588413;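 active = inhibition above about 55%, limit read from the data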;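 note: 0% = DMSO-treated cells and 100% = wells with medium but no cells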
SRC2 inh – inhibits human steroid receptor coactivator 2. Q15596. HEK293 GAL4-SRC2 luciferase reporter, luminescence. inhibition, % at 9 µM. hit rate 0.17% among 370,000;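 active = inhibition above the mean inhibition of all tested compounds plus 3 SD, set per campaign, cut at about 52% in these data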;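 note: 0% = DMSO treated cells and 100% = cells given Gossypol at 36 µM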
Target sequence (Q15596 whole entry, looked up, the tested form may be a part): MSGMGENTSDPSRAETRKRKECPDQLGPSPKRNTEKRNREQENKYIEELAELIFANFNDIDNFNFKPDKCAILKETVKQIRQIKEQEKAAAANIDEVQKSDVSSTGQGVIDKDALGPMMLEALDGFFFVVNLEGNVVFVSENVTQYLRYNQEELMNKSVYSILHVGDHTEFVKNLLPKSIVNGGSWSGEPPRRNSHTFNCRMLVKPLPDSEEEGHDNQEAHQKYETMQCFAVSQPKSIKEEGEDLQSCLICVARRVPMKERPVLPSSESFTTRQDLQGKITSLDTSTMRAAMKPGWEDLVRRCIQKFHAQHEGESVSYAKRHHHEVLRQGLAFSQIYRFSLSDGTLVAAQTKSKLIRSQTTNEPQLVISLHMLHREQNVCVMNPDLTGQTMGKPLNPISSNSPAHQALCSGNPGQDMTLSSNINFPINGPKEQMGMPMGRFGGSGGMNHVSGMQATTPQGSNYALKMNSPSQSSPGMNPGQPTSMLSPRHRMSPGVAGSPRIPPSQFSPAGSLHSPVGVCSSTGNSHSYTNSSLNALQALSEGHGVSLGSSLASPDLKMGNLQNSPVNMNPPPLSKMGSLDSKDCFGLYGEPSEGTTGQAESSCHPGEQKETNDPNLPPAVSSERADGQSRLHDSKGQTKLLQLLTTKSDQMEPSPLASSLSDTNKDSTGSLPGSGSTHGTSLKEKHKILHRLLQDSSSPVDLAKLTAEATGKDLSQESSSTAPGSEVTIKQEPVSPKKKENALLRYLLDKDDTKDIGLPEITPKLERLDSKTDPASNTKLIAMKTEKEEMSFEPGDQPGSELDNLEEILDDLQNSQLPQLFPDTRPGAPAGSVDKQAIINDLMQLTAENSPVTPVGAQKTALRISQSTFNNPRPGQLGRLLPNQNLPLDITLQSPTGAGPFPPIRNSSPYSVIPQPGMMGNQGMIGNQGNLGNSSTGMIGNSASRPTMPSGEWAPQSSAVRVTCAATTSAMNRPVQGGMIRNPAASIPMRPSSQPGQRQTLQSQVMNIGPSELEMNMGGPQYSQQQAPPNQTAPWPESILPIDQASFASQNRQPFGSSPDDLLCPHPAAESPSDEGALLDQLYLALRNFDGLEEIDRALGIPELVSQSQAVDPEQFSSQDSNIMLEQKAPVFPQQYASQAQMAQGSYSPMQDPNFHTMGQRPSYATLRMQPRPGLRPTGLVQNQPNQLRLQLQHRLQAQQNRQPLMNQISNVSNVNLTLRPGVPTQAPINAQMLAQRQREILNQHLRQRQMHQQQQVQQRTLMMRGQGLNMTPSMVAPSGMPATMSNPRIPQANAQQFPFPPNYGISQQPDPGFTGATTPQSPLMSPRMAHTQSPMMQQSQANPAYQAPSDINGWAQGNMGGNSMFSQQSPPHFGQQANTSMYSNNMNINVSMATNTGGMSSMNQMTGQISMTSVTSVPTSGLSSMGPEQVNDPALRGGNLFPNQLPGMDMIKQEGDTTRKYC
SRC1 inh – inhibitors of human steroid receptor coactivator 1 (SRC1). Q15788. HEK293 GAL4-SRC1 luciferase reporter, luminescence. inhibition, % at 3.6 µM. hit rate 0.12% among 360,000;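 active = inhibition above the campaign mean plus 3 SD, with each screening campaign given its own cutoff, cut at about 60% in these data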;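 note: 0% = DMSO treated cells and 100% = gossypol at 36 µM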
Gli antag conf – confirmation of Gli-SUFU pathway antagonists | Sufu-KO-LIGHT cells, Gli luciferase reporter, luminescence | hit rate 40% among 2,500 | shares compounds with Gli-Sufu antag | inhibition, % at 5 µM;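 active = mean inhibition at 5 µM reaching about 45%, limit read from the data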;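 note: plate controls were DMSO-treated cells for no effect and wells lacking cells for full effect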
SufuKO cytotox – cytotoxicity counter-screen for Gli-SUFU antagonists | shares compounds with Gli-Sufu antag | Sufu-KO-LIGHT cells cytotoxicity, ATP luminescence | cytotoxicity, % at 5 µM | hit rate 32% among 2,500 | AID 651994;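 active = mean cytotoxicity at 5 µM above about 25%, limit read from the data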;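 note: cells exposed to compound overnight for roughly 16 to 18 hours; plate controls were DMSO wells with cells for no effect and medium without cells for full effect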
Wnt3a counter – counter-screen for Gli-SUFU antagonists: Wnt3a reporter inhibition; hit rate 20% among 2,500; inhibition, % at 6.25 µM; AID 651995; shares compounds with Gli-Sufu antag; Wnt-LIGHT cells, Wnt3a-driven luciferase reporter, luminescence;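 active = mean inhibition above about 25%, limit read from the data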
Gal4-VP16 ctr – VP16 inhibition counter-screen for COUP-TFII | HEK293 Gal4-VP16 luciferase reporter, luminescence | inhibition, % at 8.5 µM | shares compounds with NR2F2 inh | AID 687007 | hit rate 25% among 2,500; in the data active = inhibition above about 13%
NR2F2 inh conf – confirmation of human COUP-TFII (NR2F2) inhibitors. inhibition, % at 8.5 µM. HEK293 NGFI-A luciferase reporter, luminescence. hit rate 45% among 2,500. shares compounds with NR2F2 inh;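 active = mean inhibition over three repeats above a set limit taken from the earlier primary screen, cut at about 38% in these data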;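 note: 100% = cells given the luciferase reporter alone without the COUP-TF2 vector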
* hit, by the source's call; x = no result shown. Sampled rows, rich in hits. Any-hit rate of the full collection: about 1.3%.

SMILES | NR2F2 inh | SRC3 inh | NR5A2 inv ag | Gli-Sufu antag | SRC2 inh | SRC1 inh | Gli antag conf | SufuKO cytotox | Wnt3a counter | Gal4-VP16 ctr | NR2F2 inh conf
O=C(NC1CCCCC1)c1ccc(S(=O)(=O)NCc2ccco2)cc1 | 6 | 12 | 13 | 4 | -30 | -5 | x | x | x | x | x
Cn1cccc1C(=O)N1CCN(S(=O)(=O)c2ccccc2F)CC1 | -13 | x | x | x | -12 | x | x | x | x | x | x
Cc1nnsc1C(=O)NC1CCCc2c1cnn2-c1ccc(F)cc1F (stereo unspecified) | 64* | 12 | 49 | 65* | 4 | 14 | 56* | 13 | -4 | 2 | 66*
N=c1c2c(n(Cc3cccc(Cl)c3)c3c1CCC3)CCCC2 | 65* | 52 | 75* | 81* | 0 | 48 | 83* | 35* | 36* | 13* | 47*
OC[C@@H]1CN(Cc2ccc(F)cc2)C[C@H](n2cnc3c(Nc4ccccc4)ncnc32)O1 | 7 | -8 | 9 | x | -6 | -13 | x | x | x | x | x
COc1ccc(CN(CCN2CCOCC2)C(=O)c2ccccc2C)cc1OC | -2 | x | x | x | 9 | x | x | x | x | x | x
Cc1ccc2c(c1)c(N=Nc1ccc([N+](=O)[O-])cc1)c(O)n2C | 15 | -18 | -11 | 51 | 20 | 15 | 37 | 14 | -14 | x | x
COc1ccc(CC2(CO)CCN(CC3=Cc4cc(Cl)ccc4OC3)CC2)cc1 | 64* | 11 | 20 | 57* | 18 | -12 | 60* | 14 | -28 | -8 | 45*
CCN(C(=O)c1ccc(C(C)(C)C)cc1)c1nnc(Cn2nnc3ccccc32)s1 | 76* | 31 | 33 | 61* | 21 | 4 | 61* | 33* | 42* | 13* | 72*
O=c1[nH]c(=O)n(-c2ccc(F)cc2)c2c1C(C(F)(F)F)(C(F)(F)F)N=C(c1ccc(F)cc1)N2 | -4 | 19 | 8 | 75* | -12 | 6 | 69* | 10 | 77* | x | x
CSC1SCC2C(=O)N(C)C(C(C)C)C(=O)OCC(NC(=O)c3cnc4ccccc4n3)C(=O)NC(C)C(=O)N(C)C1C(=O)N(C)C(C(C)C)C(=O)OCC(NC(=O)c1cnc3ccccc3n1)C(=O)NC(C)C(=O)N2C (stereo unspecified) | 51* | 86* | 96* | 80* | 66* | 85* | 85* | 73* | 102* | 29* | 38*
Cc1cc(C)c(S(=O)(=O)NCc2ccncc2)c(C)c1 | 60* | 9 | 36 | 58* | 17 | 12 | 60* | 28* | 43* | 4 | 54*
CCNc1nc2c(c(=O)n(C)c(=O)n2C)n1Cc1ccc(Cl)cc1 | 53* | 15 | 29 | 71* | 26 | 25 | 61* | 31* | 40* | 6 | 36
CC(NC(=O)c1cc(COc2ccc3ncccc3c2)on1)c1ccc(F)cc1 (stereo unspecified) | 69* | 28 | 40 | 58* | 21 | 10 | 64* | 43* | 16 | 0 | 58*
CCOC(=O)CC[C@@H]1CC[C@]2(CCCN(Cc3cccs3)C2)O1 | -11 | x | x | x | -13 | x | x | x | x | x | x
COc1cccc(CN(C)C(=O)c2cc(COc3ccc4ncccc4c3)on2)c1 | 73* | 28 | 35 | 57* | 6 | 7 | 57* | 20 | 27* | -2 | 56*
c1cncc(C(c2nnnn2C2CCCC2)N2CCCC2)c1 (stereo unspecified) | -13 | -2 | -8 | 5 | 13 | 5 | x | x | x | x | x
CCS(=O)(=O)c1nc(S(=O)(=O)c2ccc(C)cc2)c(N2CCOCC2)s1 | -2 | 13 | 27 | 54 | 11 | -2 | 21 | 15 | 7 | x | x
COc1ccc(CNc2nn3c(-c4cccc(C(=O)N(C)C)c4)cnc3s2)cc1 | 19 | 49 | 0 | x | 23 | 39 | x | x | x | x | x
Cc1ccccc1NC(=O)CN1CCN(c2nc(-c3ccccc3)cs2)CC1 | -4 | x | x | x | -8 | x | x | x | x | x | x
COc1ccc(CN2CN3Cc4ccccc4C3CS2(=O)=O)cc1 (stereo unspecified) | 4 | x | x | x | -7 | x | x | x | x | x | x
Nc1ccc(C(=O)Nc2cccc3ncccc23)cc1 | -17 | -18 | -6 | -7 | 4 | -4 | x | x | x | x | x
C(=NN1CCCCCC1)c1ccc2ccccc2n1 | 95* | 90* | 91* | 68* | 84* | 88* | 89* | 73* | 106* | 89* | 104*
CCCCN(C(C)=O)c1ccc2c(c1)C1CC2CCN1C(=O)OCc1ccccc1 (stereo unspecified) | 55* | 23 | 14 | 56* | 17 | 16 | 64* | 31* | 3 | 1 | 39*
Cc1sc2ncnc(NCC(O)c3ccc([N+](=O)[O-])cc3)c2c1C (stereo unspecified) | 63* | -9 | 43 | 68* | -9 | 0 | 71* | 30* | 7 | 6 | 50*
SMILES | NR2F2 inh | SRC3 inh | NR5A2 inv ag | Gli-Sufu antag | SRC2 inh | SRC1 inh | Gli antag conf | SufuKO cytotox | Wnt3a counter | Gal4-VP16 ctr | NR2F2 inh conf
N#Cc1ccc(OCC(=O)NNC(=S)NC2CCCCC2)cc1 | -8 | -3 | -13 | 58* | 3 | -20 | 25 | 4 | -5 | x | x
O=C1CSc2ccc(C(=O)N3CCCC(C(=O)N4CCCCC4)C3)cc2N1 (stereo unspecified) | -3 | x | x | x | -12 | x | x | x | x | x | x
Cc1cc(C(=O)N/N=C2/CC(C)CC(C)(C)C2)c(C)o1 (stereo unspecified) | -31 | -19 | -69 | 52 | -13 | -38 | 22 | 22 | -2 | x | x
CCOC(=O)N1CCN(C(=O)c2ccc3c(c2)NC(=O)/C(=C\c2ccc(OC)c(OC)c2)S3)CC1 | 7 | -6 | -15 | -3 | 12 | 13 | x | x | x | x | x
CC(=O)c1c(C)[nH]c(C(=O)OCC(=O)Nc2ccc(Cl)cc2[N+](=O)[O-])c1C | 63* | 36 | 44 | 75* | 32 | 20 | 75* | 31* | 24 | 5 | 60*
COc1ccc(NS(=O)(=O)c2ccc(N3CCCCC3)c(N)c2)cc1 | 56* | 13 | 31 | 58* | 10 | 12 | 73* | 27* | 16 | -5 | 43*
CCC(C)c1ccc(NC(=O)CSc2nnc(-c3cccc(C)c3)n2C)cc1 (stereo unspecified) | -29 | x | x | x | -1 | x | x | x | x | x | x
